{"source": "the supplement of paper PMC11417369", "note": "In all, about 25,000 sequences were measured (“ln(normalized median fluorescence intensity)”: median about 7.1, highest 2% from about 10 on). This is one part of a sample in which the highest values are shown more often than they occur."}
{"system": "PfSIP2 AP2 domain 1 (GST-tagged)", "assay": "gcPBM binding intensity (ln(normalized median fluorescence intensity)); higher = stronger DNA binding", "method_in_brief": "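Plasmodium falciparum DNA-binding domains carrying a GST tag were expressed in E. coli and applied for 1 h, at about 25 μg on average, to an Agilent 4 × 180k array. The array held primer-extended double-stranded 36-bp intergenic genomic probes together with negative controls, and binding took place in 1× PBS with 1% milk, 0.2 mg/ml BSA, 0.5% salmon testes DNA and 0.03% Triton X-100. An Alexa488 anti-GST antibody detected bound protein, and the array was scanned at 488 nm. Binding intensity is taken as the highest Masliner-normalised natural-log median intensity across replicate spots of either probe orientation.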"}
{"sequence": "TTTTGTTCATACAAATTGGAACAAGACAAAAATATA [XGTACX_negctrl_site327]", "gcPBM binding intensity (ln)": 7.16}
{"sequence": "ATCAAAATTGTCATTACACACCTTTATTTTTATAAT [CACACA_site5071]", "gcPBM binding intensity (ln)": 7.12}
{"sequence": "TTAAAAGAATATAATGCACACATTATTTTATTTTAT [CACACA_site3772]", "gcPBM binding intensity (ln)": 7.03}
{"sequence": "ATGAAATATTTATTTGTGCACTTAATTTGTTGGAAA", "gcPBM binding intensity (ln)": 10.4}
{"sequence": "AAAAAAAAAACATACACACACACAAATATTTATATA [CACACA_site437]", "gcPBM binding intensity (ln)": 6.94}
{"sequence": "TTTTATTTAGGAGGTGCATGTAATACGGAACATAAT [TGCATGCA_site827]", "gcPBM binding intensity (ln)": 11.2}
{"sequence": "TTTATTTTATCATTTGCACACGCACCCAGACATAAA [CACACA_site4347]", "gcPBM binding intensity (ln)": 10.8}
{"sequence": "ATATGTTTTGTTTACGTGCACTGCTTTGTTTATATA [GTGCAC_site9622]", "gcPBM binding intensity (ln)": 9.56}
{"sequence": "TTTTTTTTTTTTGGATGTACTTAATGAAAATGTTAC [XGTACX_site8980]", "gcPBM binding intensity (ln)": 7.36}
{"sequence": "TCTTACGGATTCATTGTGCACATATATATATATATA [GTGCAC_site9896]", "gcPBM binding intensity (ln)": 9.46}
{"sequence": "ATATTATATATATACACACACACATGCATGCACATA [CACACA_site7917]", "gcPBM binding intensity (ln)": 8.98}
{"sequence": "AATACGGCAAACATTAAAAAATATAATAACAATAAA [CACACA_negctrl_site868]", "gcPBM binding intensity (ln)": 6.96}
{"sequence": "TACAATTCGTAATACACACACATATAAATAAATATT [CACACA_site7720]", "gcPBM binding intensity (ln)": 7.28}
{"sequence": "GGACATTTTTATAAGGTGCACGGTTTTGATATTACT [GTGCAC_site9892]", "gcPBM binding intensity (ln)": 11.1}
{"sequence": "TCTTTCAATATTAATGCATGTTAATAATAAATTTTA [TGCATGCA_site448]", "gcPBM binding intensity (ln)": 6.89}
{"sequence": "AAAAGTCTCTTTTTAGTGCACATTTTATTTAAATAT", "gcPBM binding intensity (ln)": 10.2}
{"sequence": "TCAATATATATAAGAAGTACATGTGAATGAAAAAAA [XGTACX_site1674]", "gcPBM binding intensity (ln)": 7.14}
{"sequence": "CCTTAAAATAAGATATGTACGCAAAGGAAAACAAAG [XGTACX_site6057]", "gcPBM binding intensity (ln)": 7.62}
{"sequence": "TATATACTCAGACATACACACAAATAAAAAAACACC [CACACA_site5820]", "gcPBM binding intensity (ln)": 8.07}
{"sequence": "ATAATGAAAACAAGCACACATACATAAAATAAAATA [CACACA_site3257]", "gcPBM binding intensity (ln)": 7.04}
{"sequence": "CATTAATAACAAAGTTGTACAAGATAATATTATATG [XGTACX_site6832]", "gcPBM binding intensity (ln)": 7.26}
{"sequence": "AAAAAAAAAAAAAACACACACACACGCACATATACA [CACACA_site7288]", "gcPBM binding intensity (ln)": 7.66}
{"sequence": "ATATACATATCAATGTAATATTATATACTTTTTTAG [CACACA_negctrl_site816]", "gcPBM binding intensity (ln)": 6.77}
{"sequence": "TAAGAGTAGTTATATACACACATGTATATTATAGTT [CACACA_site6815]", "gcPBM binding intensity (ln)": 6.84}
{"sequence": "TTTGTAACTTCTTTCACACATATATATATATATATA [CACACA_site5603]", "gcPBM binding intensity (ln)": 9.76}
{"sequence": "TTTTGAAGTAACAAATAAATAAATAAATATATAAAA [GTGCAC_negctrl_site517]", "gcPBM binding intensity (ln)": 6.92}
{"sequence": "GCACTAAAAAAATAAACACACAGATTTATATAATAT [CACACA_site1381]", "gcPBM binding intensity (ln)": 6.83}
{"sequence": "AATATATGCTTTCGTTATATTAAATTCAATTTAATG [GTGCAC_negctrl_site76]", "gcPBM binding intensity (ln)": 6.95}
{"sequence": "TCATAGGGGTAGAAGGTGCAATAAAAAAGAAGAAAA", "gcPBM binding intensity (ln)": 10.7}
{"sequence": "GACAATATTAAAACATGTACATGCATTTTATGAATA [XGTACX_site553]", "gcPBM binding intensity (ln)": 7.05}
{"sequence": "TAAAATATTATAAAATGTACAAAACATATAAATATA [XGTACX_site5315]", "gcPBM binding intensity (ln)": 6.8}
{"sequence": "ATTTTTTTTTTTTTTTTAAGACAAACTCTTAATTTA [CACACA_negctrl_site1389]", "gcPBM binding intensity (ln)": 6.78}
{"sequence": "TCTATTAACTGATGTGCATGTTATAACCTAGAAGTA [TGCATGCA_site359]", "gcPBM binding intensity (ln)": 7.42}
{"sequence": "AAATGAACAAGTGGCACACACACATTCTAACTAATT [CACACA_site3203]", "gcPBM binding intensity (ln)": 6.93}
{"sequence": "ATTTTTTTTTTTTTTATTCCCCTTTCGAAAAAAACC [CACACA_negctrl_site1139]", "gcPBM binding intensity (ln)": 7.18}
{"sequence": "TATATAAACCCACCTACACACACAACGTAAATGCAT [CACACA_site8702]", "gcPBM binding intensity (ln)": 7.1}
{"sequence": "AGAGACACTTTTTATTGTACAAGAGGAGGTTACCTT [XGTACX_site8768]", "gcPBM binding intensity (ln)": 6.61}
{"sequence": "TAAAATTTAAAATATACACACAAAAAGTTATTACAA [CACACA_site4080]", "gcPBM binding intensity (ln)": 6.93}
{"sequence": "CCATATAATATGAACAGTACACACAAAATAAATTCG [XGTACX_site7590]", "gcPBM binding intensity (ln)": 7.08}
{"sequence": "ATATATATTATCATTGTGCACTTATTTATATACCTT", "gcPBM binding intensity (ln)": 10.5}
{"sequence": "ATACATATTAACAAGGTGCAAATGGATTTCATAAAA [GTGCAC_site9775]", "gcPBM binding intensity (ln)": 10.7}
{"sequence": "TGTTATTTTAAAAAAAAAATTATTAACTTAAAAAAA [CACACA_negctrl_site1641]", "gcPBM binding intensity (ln)": 6.68}
{"sequence": "TATATATATACTTAATGTACATATATATATATATAT [XGTACX_site3102]", "gcPBM binding intensity (ln)": 9.75}
{"sequence": "AAACAGAAGACATATACACACATACAAAAAAGTGCA [CACACA_site4699]", "gcPBM binding intensity (ln)": 7.62}
{"sequence": "AATTTATATAATTTTGTGCACAATATTCATGTATAT", "gcPBM binding intensity (ln)": 8.93}
{"sequence": "AAAATACACGCATACACACACACACCCACCCATATA [CACACA_site639]", "gcPBM binding intensity (ln)": 7.14}
{"sequence": "TAAAAAAAATCATTCACACATATATGAAAAAAAAAA [CACACA_site5546]", "gcPBM binding intensity (ln)": 6.72}
{"sequence": "AGATATATATATAGGTGTACTGGAATGAAATTGTTT [XGTACX_site8200]", "gcPBM binding intensity (ln)": 6.94}
{"sequence": "ATTCATTTACCAATGGTGCAATATATTTTTATAATG", "gcPBM binding intensity (ln)": 10.3}
{"sequence": "TTTATTAATAAAAAGGTGCAATCAGGAAAAATTATC [GTGCAC_site9626]", "gcPBM binding intensity (ln)": 10.8}
{"sequence": "ATATATTTATAATAGGTGCATATGTTTTATTTTTCC [GTGCAC_site9849]", "gcPBM binding intensity (ln)": 10.2}
{"sequence": "GAAAATAAAATAAATGCATGTAAATTTAATGTAATG [TGCATGCA_site996]", "gcPBM binding intensity (ln)": 6.87}
{"sequence": "TATGAAAAAATATATACACACATAATAAAGGTATAT [CACACA_site3737]", "gcPBM binding intensity (ln)": 6.9}
{"sequence": "CGCATATTTTATGTTTGTACTCATATGAATATCATA [XGTACX_site4717]", "gcPBM binding intensity (ln)": 6.97}
{"sequence": "CACCCTTTGTTTTAGAGTACATATGTATATACGTAA [XGTACX_site7964]", "gcPBM binding intensity (ln)": 7.53}
{"sequence": "AATCAAAATTAATTAACACACAATTTTAATATTCTT [CACACA_site2063]", "gcPBM binding intensity (ln)": 6.79}
{"sequence": "TTAAATATTTTTAGAGTGCATGTAATAAAAATATAA [GTGCAC_site9414]", "gcPBM binding intensity (ln)": 10.2}
{"sequence": "ATCGGTAATATTAACACACACATTTATTTATATTTA [CACACA_site6638]", "gcPBM binding intensity (ln)": 7.01}
{"sequence": "TTTTTTTTTTTTTTGTGTACTAATATTATAAATTTT [XGTACX_site4405]", "gcPBM binding intensity (ln)": 7.01}
